Where “and” joins values, the source holds several entries; their conditions need not be identical. Equal values may be shown once. Inconclusive results are not listed. The source holds several records for some structures; these can differ, active in one and inactive in another. Calls of active or inactive are those of the source. How the source made its calls, unless noted: active means hit-call score of the fitted dose curve at least 0.9, where 1 is the maximum; inactive means score below 0.9.

Test [1] can be described thus: APR_HepG2_CellCycleArrest_1hr: Apredica 1-hour HepG2 Assay for Cell Cycle Arrest (AID 2282666). The note with it: high-content imaging, actives raise or lower the signal. A digest of the protocol:
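Cell cycle arrest scored from nuclear DNA content (Hoechst 33342) using high-content imaging of fixed HepG2 cells after 1 h treatment across 0.39–200 uM, in duplicate. Gain or loss fitted relative to 0.5% DMSO.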

Test [2] can be described thus: APR_HepG2_CellLoss_1hr: Apredica 1-hour HepG2 Assay for Cell Loss (AID 2282668).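 Further: curves fitted both ways against DMSO so gain or loss of cells counts.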 The note with it: high-content imaging. A digest of the protocol: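 Cell number comes from high-content imaging of Hoechst-labelled nuclei in fixed HepG2 cells. Cells were exposed for 1 h to ten concentrations from 0.39 to 200 uM in 0.5% DMSO. Gain or loss was fitted against DMSO controls.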

A short description of test [3]: APR_HepG2_MicrotubuleCSK_1hr: Apredica 1-hour HepG2 Assay for Microtubule CSK Stabilty (AID 2282669). The conditions noted are these: HepG2 microtubule cytoskeleton imaging, actives raise or lower the signal. A digest of the protocol: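 Alpha-tubulin immunofluorescence, imaged by automated high-content microscopy with Hoechst nuclear segmentation, measured cytoskeletal change after 1 h dosing of HepG2 at 0.39–200 uM in 0.5% DMSO. Activity fitted in both directions relative to DMSO.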

Test [4] in a line: APR_HepG2_NuclearSize_1hr: Apredica 1-hour HepG2 Assay for Nuclear Size (AID 2282670). The note with it: high-content imaging, actives raise or lower the signal. A digest of the protocol: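 Nuclear size measured by high-content imaging of Hoechst 33342 nuclear stain after formaldehyde fixation; human HepG2 line exposed 1 hr to compounds at 0.39–200 uM in 0.5% DMSO, with bidirectional curve fitting relative to DMSO.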

Test [5] can be described thus: APR_HepG2_P-H2AX_1hr: Apredica 1-hour HepG2 Assay for H2AX Phosphorylation (AID 2282673). The note with it: high-content imaging, actives raise or lower the signal. A digest of the protocol:
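Phospho-H2A.x immunofluorescence (1:200, FITC secondary) plus Hoechst nuclear stain, quantified by high-content imaging in HepG2 after 1 hr compound exposure. Ten concentrations, 0.39 to 200 uM, in duplicate with 0.5% DMSO; fit both directions against DMSO.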

Test [6] in a line: APR_HepG2_MitoMembPot_1hr: Apredica 1-hour HepG2 Assay for Mitochondrial Membrane Potential (AID 2282675). The conditions noted are these: imaging, actives raise or lower the signal. A digest of the protocol:
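Mitochondrial membrane potential read as MitoTracker Red CMXRos intensity by automated imaging of fixed HepG2 cells. Dye at 250 nM for 30 min pre-fixation; compounds 0.39 to 200 uM for 1 hour, duplicate wells, 0.5% DMSO.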

Test [7] in a line: APR_HepG2_CellCycleArrest_24hr: Apredica 24-hour HepG2 Assay for Cell Cycle Arrest (AID 2282905).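 Further: cell cycle arrest scored as ratio of 2N to 4N nuclear DNA content.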 The note with it: imaging, actives raise or lower the signal. Summed up: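 After 24 h exposure at 0.39–200 uM in 0.5% DMSO, fixed cells received Hoechst 33342 staining. Imaging quantified per-nucleus DNA content; gain or loss fitted against DMSO controls.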
The nature of test [8]: APR_HepG2_CellLoss_24hr: Apredica 24-hour HepG2 Assay for Cell Loss (AID 2282908).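 On AC50: fit in both directions so a hit may be cell loss or gain.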 The conditions noted are these: high-content imaging. Summed up: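 Nuclei stained with Hoechst 33342 after formaldehyde fixation (3.7%) were imaged at 20x to count cells. Exposure lasted 24 hr, at ten concentrations from 0.39 to 200 uM in duplicate, with 0.5% v/v DMSO. Fit bidirectional, relative to DMSO.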

The nature of test [9]: APR_HepG2_MicrotubuleCSK_24hr: Apredica 24-hour HepG2 Assay for Microtubule CSK Stabilty (AID 2282909). The conditions noted are these: HepG2 microtubule cytoskeleton imaging, actives raise or lower the signal. Summed up: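 Fixed HepG2 cells were stained for alpha-tubulin and imaged after 24 hr exposure to ten concentrations spanning 0.39–200 uM in 0.5% DMSO. Signal change was fitted in both directions relative to DMSO; taxol was the positive control.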

Test [10] can be described thus: APR_HepG2_MitoticArrest_24hr: Apredica 24-hour HepG2 Assay for Mitotic Arrest (AID 2282910). The note with it: high-content imaging, actives raise or lower the signal. A digest of the protocol: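 High-content imaging of fixed HepG2 cells labeled with Hoechst 33342 and anti-phospho-histone H3, after 24 h treatment. Ten concentrations 0.39 to 200 uM in duplicate, final DMSO 0.5%; changes fitted both directions relative to DMSO.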

The nature of test [11]: APR_HepG2_MitoMembPot_24hr: Apredica 24-hour HepG2 Assay for Mitochondrial Membrane Potential (AID 2282911). The conditions noted are these: imaging, actives raise or lower the signal. Summed up:
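Mitochondrial dye uptake (MitoTracker Red CMXRos, 250 nM, 30 min pre-fixation) in HepG2 after 24 hr compound exposure, 0.39–200 uM; ArrayScan images at 20x, activity fitted in both directions relative to DMSO.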

Test [12] can be described thus: APR_HepG2_MitoMass_24hr: Apredica 24-hour HepG2 Assay for Mitochondrial Mass (AID 2282912). The note with it: high-content imaging, actives raise or lower the signal. A digest of the protocol:
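Endpoint is MitoTracker Red CMXRos (250 nM, 30 min, pre-fixation) intensity from 20x high-content imaging, nuclei located by Hoechst. Human HepG2 cells received ten concentrations from 0.39 to 200 uM in 0.5% DMSO for 24 hr, duplicate wells. Bidirectional fit relative to DMSO.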

Test [13] is described as follows: APR_HepG2_p53Act_24hr: Apredica 24-hour HepG2 Assay for p53 Activation (AID 2282913).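 Further: p53 protein immunofluorescence averaged per cell in HepG2 with Hoechst nuclei.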 The conditions noted are these: high-content imaging, actives raise or lower the signal. Summed up:
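Following 24 hr dosing of HepG2 at 0.39–200 uM, the cells undergo formaldehyde fixation, Triton permeabilization and multiplexed antibody labeling that includes p53 (Cy5). Signal from the imaging is referenced to DMSO solvent controls.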

The nature of test [14]: APR_HepG2_CellCycleArrest_72hr: Apredica 72-hour HepG2 Assay for Cell Cycle Arrest (AID 2282914). The note with it: high-content imaging, actives raise or lower the signal. Summed up:
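Using multiplexed high-content imaging, HepG2 nuclei stained with Hoechst 33342 (2 ug/mL) were analysed for DNA content after fixation and permeabilization. Treatment lasted 72 hr across 0.39–200 uM in duplicate with final DMSO 0.5% v/v; DMSO served as negative control.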

A short description of test [15]: ACEA_ER_80hr: ACEA Biosciences xCELLigence Real-Time Cell Analysis on Estrogen Receptor Agonism for Proliferation (AID 2282667; active means hit-call score of the fitted dose curve at least 0.9, where 1 is the maximum). The conditions noted are these: T47D proliferation, impedance (xCELLigence), 80 h. Summed up:
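Estrogen-driven proliferation is captured as electrode impedance in T47D cells 80 h after compound addition. Test articles ran at 8 concentrations, 1:4 dilutions from 100 uM final, in two replicate plates.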

A short description of test [16]: APR_HepG2_MitoMass_1hr: Apredica 1-hour HepG2 Assay for Mitochondrial Mass (AID 2282674). The note with it: high-content imaging, actives raise or lower the signal. A digest of the protocol:
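Mitochondrial mass is taken from MitoTracker Red CMXRos (250 nM, 30 min, pre-fixation) fluorescence imaged at 20x in HepG2 cells. Exposure lasted 1 hr across ten concentrations, 0.39 to 200 uM, 0.5% DMSO; DMSO baseline, bidirectional fitting.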

Test [17] is described as follows: APR_HepG2_StressKinase_1hr: Apredica 1-hour HepG2 Assay for Stress Kinase (AID 2282906). The note with it: HepG2 stress kinase (phospho-c-Jun) imaging, actives raise or lower the signal. Summed up: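 High-content imaging of phospho-c-Jun immunostaining (with Hoechst nuclear identification) after a 1 h exposure of HepG2 cells to 10 concentrations from 0.39 to 200 uM, final DMSO 0.5%. Fitted bidirectionally against DMSO.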

Test [18] in a line: APR_HepG2_NuclearSize_24hr: Apredica 24-hour HepG2 Assay for Nuclear Size (AID 2282907). The conditions noted are these: high-content imaging, actives raise or lower the signal. Summed up: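 Nuclear size from Hoechst 33342-stained, formaldehyde-fixed HepG2 nuclei imaged by high-content microscopy, after 24 h dosing at ten concentrations from 0.39 to 200 uM in 0.5% DMSO; gain or loss relative to DMSO baseline.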

The term AC50 denotes the midpoint of the concentration-response curve, whichever way the signal moves. Take `CCCCNC(=O)OCC#CI`: the compound was classed as inactive in test [1], in [3], in test [4], in [5], in [6] and in [7]. Further, the call in [9], in [10], in test [12], in test [13] and in test [14] was inactive. For the same compound, the AC50 in [2] was 100 µM (active) and 129 µM (active); in test [8], 2.6 µM (active) and 6.77 µM (active); in test [9], 14.7 µM (active); in test [11], 119 µM (active) and 41 µM (active).
As to `COc1nc(C)nc(NC(=O)NS(=O)(=O)c2ccccc2Cl)n1`, the result in [1], in test [2], in test [3], in test [5], in [6] and in test [7] was inactive. Further, the call in test [8], in [9], in test [10], in test [11], in test [12] and in test [13] was inactive. The outcome in test [14] was inactive.
Regarding `CC1=C(C(=O)Nc2ccccc2)SCCO1`, the compound was classed as inactive in test [1], in test [15], in test [2], in [3], in [5] and in test [6]. Also, the call in [7], in test [8], in test [10], in test [11], in test [12] and in test [13] was inactive. The result in [14] was inactive.
Consider `COC(=O)c1ccccc1C(=O)OC`, for which the call in test [1], in test [15], in test [2], in test [3], in [5] and in test [16] was inactive. Besides, the compound was classed as inactive in test [6], in test [7], in [8], in test [10], in test [11] and in test [12]. The compound was called inactive in test [13] and in test [14].
Consider `CC(C)C1(C)N=C(c2nc3ccccc3cc2C(=O)O)NC1=O` (stereo not drawn), for which the compound was classed as inactive in test [1], in test [15], in test [2], in [3], in [5] and in test [6]. For the same compound, the result in test [7], in [17], in test [18], in test [8], in [10] and in [11] was inactive. Moreover, the outcome in [12], in [13] and in test [14] was inactive.
`COc1nc(NC(C)C)nc(NC(C)C)n1`: the compound was classed as inactive in test [1], in test [15], in [2], in test [3], in [5] and in test [6]. Further, the compound was classed as inactive in test [7], in [18], in [8], in [10], in [11] and in test [12]. The outcome in test [13] and in test [14] was inactive.
For `CC(Oc1ccc(Cl)cc1Cl)C(=O)O` (stereo not drawn), the compound was called inactive in [1], in test [15], in test [2], in [3], in test [5] and in [6]. The result in test [7], in test [18], in test [8], in test [10], in [11] and in [12] was inactive. The compound was classed as inactive in test [13] and in test [14].

The values above are taken from PubChem BioAssay (EPA / NIEHS).
